An excerpt weighted towards active compounds, which were near 2.3% of everything screened.
Gli-Sufu antag: Gli-Sufu pathway antagonists, primary screen, luciferase luminescence, Sufu-KO-LIGHT cells, uHTS; 340,000 compounds, 0.74% hits; Sufu-KO-LIGHT fibroblasts, Gli luciferase reporter luminescence; inhibition, % at 5 µM; AID 588413, 2011;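 active = inhibition above about 55%, limit read from the data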;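 note: 0% = DMSO-treated cells and 100% = wells with medium but no cells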
MITF TRPM1 inh: inhibitors of MITF-dependent TRPM1 promoter reporter, primary screen, cell-based, SK-MEL-5, single point, luciferase | 330,000 compounds, 0.83% hits | inhibition, % at 12.5 µM | AID 488899, 2010 | SK-MEL-5 TRPM1 promoter luciferase, 24 h;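 active = mean inhibition across replicates of 60% or more, whatever share of single replicates reaches that level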
EBV LMP1 NFkB: EBV LMP1-driven NF-kappaB luciferase reporter inhibitors, primary screen, cell-based, luminescence, single point. LMP1-induced NF-kappaB luciferase reporter cells. inhibition, % at 12.5 µM. 350,000 compounds, 0.69% hits. AID 504558, 2011; in the data active = inhibition above about 41%;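 note: 0% = neutral control wells and 100% = reference inhibitor control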
Shn3 inh set2: reduction of Shn3 3'UTR firefly luciferase signal, primary screen, Schnurri-3 inhibitor project, cell-based, Clone20 osteoblasts, set 2 | Clone20 osteoblast Shn3 3'UTR firefly luciferase, 24 h | inhibition, % at 12.5 µM | 360,000 compounds, 0.52% hits;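 active = mean inhibition of at least 75% with every replicate also reaching 75%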;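 note: 0% = median of neutral control wells and 100% = pilot-screen positive control compound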
697 NFkB inh: inhibitors of PMA/ionomycin-induced NF-kB reporter, 697 cells, primary screen, B-cell NF-kB inhibitor project, cell-based, luminescence, uHTS; 697 B-cell NF-kB luciferase reporter, 16 h; 330,000 compounds, 0.33% hits; inhibition, % at 4 µM; AID 435022, 2010; in the data active = inhibition above about 35%
Jurkat NFkB inh: inhibitors of induced NF-kB luciferase reporter, primary screen, TCR NF-kB activation inhibitor project, cell-based, luminescence, uHTS | Jurkat, PMA/ionomycin-induced NF-kB luciferase reporter | inhibition, % at 4 µM | 330,000 compounds, 0.53% hits | AID 435003, 2010; in the data active = inhibition above about 50%
Gli antag conf: Gli-SUFU pathway antagonists, confirmation, single concentration, luciferase luminescence, Sufu-KO-LIGHT cells; Gli luciferase reporter; 2,500 compounds, 40% hits; shares compounds with Gli-Sufu antag; inhibition, % at 5 µM;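 active = mean inhibition at 5 µM reaching about 45%, limit read from the data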;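 note: plate controls were DMSO-treated cells for no effect and wells lacking cells for full effect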
Gli cytotox: cytotoxicity in Sufu-KO-LIGHT cells, confirmation, cytotoxicity control for Gli-SUFU antagonist project, cell-based, ATP luminescence, single concentration. 2,500 compounds, 32% hits. AID 651994, 2013. shares compounds with Gli-Sufu antag. cytotoxicity, % at 5 µM;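 active = mean cytotoxicity at 5 µM above about 25%, limit read from the data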;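 note: cells exposed to compound overnight for roughly 16 to 18 hours; plate controls were DMSO wells with cells for no effect and medium without cells for full effect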
Wnt3a cs: Wnt3a reporter signal inhibition, confirmation, counter-screen for Gli-SUFU antagonist project, Wnt-LIGHT cells, luminescence, single concentration | shares compounds with Gli-Sufu antag | inhibition, % at 6.25 µM | 2,500 compounds, 20% hits | Wnt3a-driven luciferase reporter | AID 651995, 2013;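 active = mean inhibition above about 25%, limit read from the data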
* = called active by the depositor; . = not tested or not shown.

SMILES	Gli-Sufu antag	MITF TRPM1 inh	EBV LMP1 NFkB	Shn3 inh set2	697 NFkB inh	Jurkat NFkB inh	Gli antag conf	Gli cytotox	Wnt3a cs
COc1ccc(Cn2c(C)nc3ccc([N+](=O)[O-])cc3c2=O)cc1	61*	12	13	25	3	5	32	24	-11
Cn1nnnc1Sc1ncnc2scc(-c3ccc(-c4ccccc4)cc3)c12	5	11	28	36	6	1	.	.	.
COc1ccc(OC)c(CN2CCCC(CO)C2)c1 (stereo not drawn)	59*	0	-9	5	16	5	17	-4	11
COc1ccc(CNCc2cc(C)c(OC)cc2C)c(OC)c1	20	5	0	17	-3	1	.	.	.
CN1CCN(C(=O)c2cc(-c3cccc(Cl)c3)on2)CC1	-17	-14	-5	-34	4	-26	.	.	.
O=C(COC(=O)/C=C/c1ccccc1)NC1CCCCCC1	-4	-7	-2	-1	12	-9	.	.	.
Cc1ccc(C(=O)O/N=C(/c2nonc2N)N(C)C)cc1	-1	4	-7	-12	-33	-12	.	.	.
FC(F)(F)c1cnc(Sc2nnc(-c3cccs3)n2CC2CCCO2)c(Cl)c1 (stereo not drawn)	51	-8	3	6	5	-5	11	24	-28
CCOc1ccc(-c2[nH]ncc2-c2ccccc2)c(O)c1	55*	4	-4	33	-18	-10	21	21	-20
Cc1csc(SCC(=O)Nc2ccccc2)n1	-12	-29	5	-22	12	-2	.	.	.
Cc1ccc(NC(=O)C2CCN(S(=O)(=O)c3ccc(N4CCCC4=O)cc3)CC2)cc1Cl	81*	25	26	84	6	24	84*	41*	8
Cc1onc(-c2c(F)cccc2Cl)c1C(=O)Nc1ccc(Cl)c(S(=O)(=O)N(C)C)c1	58*	-4	8	-6	-4	-6	16	13	-21
COc1ccccc1OCCCCCNCCO	3	3	3	-13	-1	6	.	.	.
COc1ccc(CCNC(=O)c2cc(-c3ccco3)nc3ccccc23)cc1	2	.	.	.	12	12	.	.	.
CCC(=O)NC(c1ccc(OC)cc1)c1cc(Cl)c2cccnc2c1O (stereo not drawn)	44	50	38	60	-24	14	.	.	.
CS(=O)(=O)c1ccc2nc(NC(=O)c3cccs3)sc2c1	-56	15	21	-21	-149	-55	.	.	.
O=C(Nc1ccccc1)c1ccc(CN2CCc3ccccc3C2)cc1	-3	3	4	-18	-6	13	.	.	.
CCOC(=O)c1ccc2c(c1)n(CC)c(/C=C/Nc1ccccc1)[n+]2CC	54	7	1	-34	-21	46	53*	34*	-13
COc1cccc(CN2CC(C(=O)NCCOc3ccccc3F)CCC2=O)c1 (stereo not drawn)	59*	1	-5	17	-10	0	36	15	-39
C#CCOCCOCCOCCNc1nc(N2CCN(C(=O)C([C@@H](C)CC)n3cc(C(N)CO)nn3)CC2)nc(N2CCN(C(=O)[C@H](CCC(=O)O)n3cc(C(N)CC(C)C)nn3)CC2)n1 (stereo partly drawn)	-8	5	-1	-33	-2	-4	.	.	.
Cn1c(CSCc2ccc(F)cc2)nnc1SCC(=O)Nc1nccs1	61*	5	10	39	-8	5	23	10	-18
Cc1[nH]n(-c2ccccc2)c(=S)c1C=NCCCN=Cc1c(C)[nH]n(-c2ccccc2)c1=S	71*	16	-3	17	-17	-13	32	32*	-94

Source: PubChem (several laboratories)
